Compounds with a hit are over-represented: about 7.9% of the library has one in this group of screens.
Marburg entry inh: inhibitors of Marburg virus binding or cell entry. Marburg virus pseudotyped entry inhibition, cell reporter. Potency, µM (highest dose often 37.8 µM), for the others: at the highest dose activity change, negative = inhibition, most hits filed as inhibitors. 300,000 compounds, 1.8% hits; calls by dose curve; tested in HEK293 cells; note: potency is the fitted concentration of half-maximal effect
FMDV inh: foot and mouth disease virus antiviral activity. FMDV antiviral cell-based qHTS. Potency, µM (doses to about 57.9 µM), without a hit: at the highest dose activity change, negative = inhibition, actives largely listed as inhibitors. 410,000 compounds, 1.2% hits. AID 1159524; calls by dose curve; tested in HEK293T cells; note: read-out not given here; potency is the fitted concentration of half-maximal effect; nearly all actives have a fitted effect of over 45% in size
HCMV inh: inhibitors of human cytomegalovirus; HFF cells, HCMV-luciferase reporter, 72 h; stronger effect = lower value; activity change, negative = inhibition, % at 57.5 µM; 410,000 compounds, 4.5% hits; in the data active = activity change below about -60%; inconclusive = no clear call, values can overlap the other calls; inactive = above about -39%
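Two compound doses tested in HFFs infected with HCMV-luciferase, MOI 1 PFU/cell, 72 h at 37C. Lysate luminescence read with OneGlo; data normalized against buffer-only and 10uM Salinomycin inhibitor controls.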
Lassa entry inh: blocks Lassa virus binding to or entry into cells; Lassa virus pseudotype entry inhibition, cell reporter; Potency, µM (doses to about 37.9 µM), without a hit: at the highest dose activity change, negative = inhibition, most hits filed as inhibitors; 300,000 compounds, 1.2% hits; calls by dose curve; tested in HEK293 cells; note: potency is the fitted concentration of half-maximal effect; nearly all actives have a fitted effect of over 50% in size
HCV inh: blocks hepatitis C virus; Huh7.5.1 HCVcc-Cre infection, luciferase reporter, 44 h; Potency, µM (series often up to 41.8 µM), without a hit: at the highest dose activity change, negative = inhibition, actives largely listed as inhibitors; 340,000 compounds, 3.4% hits; active = well fitted inhibition curve with a large enough effect; inconclusive = small, poorly fitted or top-dose-only effect, or another doubt; inactive = no such curve, though single readings can be large or run the other way; note: potency is the fitted concentration of half-maximal effect
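Compounds are dispensed onto cells plated 4 h earlier at 1,000 per well, with HCVcc-Cre virus (about 0.5 moi) added next. Following 44 h of culture, luminescent signal is measured for 15 sec after 15 min with substrate at room temperature.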
Starred values were filed as active, the others as inactive; ? = inconclusive; nt = not tested or not shown; ! = not active in a repeat; [ ] = dose if it differs, or a comment. % is set by controls: 0 for no effect and ±100 for the full control effect.

SMILES	Marburg entry inh	FMDV inh	HCMV inh	Lassa entry inh	HCV inh
O=C1CCCC2=C1C(c1ccncc1)c1c(nc(SCc3ccccc3Cl)[nH]c1=O)N2 (stereo not drawn)	10µM*	-6%	7	?	-5%
Cn1c(CN2CCCCC2)nc2cc(NC(=O)c3ccc(Cl)cc3)ccc21	21µM*	18µM*!	-67*	19%[46.1 µM]	4µM*
COc1ccc(CCNCc2ccc(F)cc2)cc1OC	?	-14%	5	2%	8%
O=C(CSc1nnc(-c2cccs2)o1)Oc1ccccc1Cl	?	-12%	45	-2%[46.1 µM]	nt
O=C(OCc1ccccc1F)c1cc([N+](=O)[O-])ccc1N1CCOCC1	?	-19%	9	-5%	10µM*
N#CC(C#N)=C(Nc1ccc(F)cc1)SCc1cccc(F)c1	7.1µM*	?	-99*	13µM*	10µM*
COc1ccc(Cl)cc1NC(=O)c1ccc2c(c1)CCN2S(C)(=O)=O	26%[46.1 µM]	16%	?	16%[46.1 µM]	nt
C/C(=N\Nc1cccc([N+](=O)[O-])c1)c1cc(F)ccc1O	nt	21%	-27	nt	10µM*
CC[C@H](C)[C@@H](NC(=O)O[C@H]1C(=O)c2ccc(OC)cc2O[C@@H]1c1ccc2c(c1)OCO2)C(=O)OC	28%[14.2 µM]	nt	nt	nt	nt
COCCNCCCCOc1c(Cl)cc(C)cc1Br	?	-29%	-5	-20%	11µM*
COc1ccc(NS(=O)(=O)c2cc(NC(=O)c3ccco3)ccc2N2CCCCC2)cc1	14µM*	101%	-76*	?	?
CN(Cc1cc([N+](=O)[O-])c2cccnc2c1O)C1CCCCC1	-1%	nt	nt	8%	7%
Cc1ccc(S(=O)(=O)c2nc(S(C)(=O)=O)sc2N(C)Cc2ccccc2)cc1	-2%[46.1 µM]	7%	-35	?	nt
CC1(C)CC(C(=O)N2CCOc3ccc(CN4CCN(Cc5ccccn5)CC4)cc3C2)CCO1 (stereo not drawn)	nt	-9%	nt	nt	nt
Cc1cccc(NC(=O)c2ccc(CNS(=O)(=O)c3ccc4c(c3)C(C)(C)C(=O)N4C)cc2)c1	nt	35µM*	-7	?	nt
COc1cccc(/C=N/Nc2cc(Cl)nc(C)n2)c1O	26%	24%	54	2%	0%
CCN(CC)CCOCCOc1cc(C)c(Cl)c(C)c1	?	nt	-72*	-25%	11µM*
CCCCCCN1C[C@@H](n2cc(COC(=O)c3ccccc3)nn2)[C@H](O)C[C@@H]1c1ccc(Cl)cc1	nt	-28%	-101*	nt	nt
Cc1ccc(S(=O)(=O)Nc2ccc3c(c2)C(=O)N([C@H](C)CO)C[C@H](C)[C@@H](CN(C)C(=O)NC2CCCCC2)OCCCC[C@@H](C)O3)cc1	nt	-30%	-63*	nt	nt
CCCCN1CC(COCc2ccccc2)Oc2cccc(Oc3ccccc3)c2S1(=O)=O (stereo not drawn)	nt	14%	1	?	2.5µM*
CCC1=C(c2ccc(C)cc2)S(=O)(=O)N=C1N1CCC(C(=O)NCCc2ccc(Cl)cc2)CC1	?	-17%	-87*	nt	nt
N#Cc1ccc(-c2ccco2)nc1SCC(=O)c1ccc(Cl)cc1	?	-18%	-34	?	4.5µM*
N#Cc1ccc(Sc2nc3ccccc3[nH]2)cc1C#N	?	-24%	-77*	-25%	-5%
CC(C)(C)C(=O)NCCCc1nc2ccccc2n1CCCOc1ccc(Cl)cc1	?	20µM*	-84*	?	?
O=c1[nH]c2cc([N+](=O)[O-])ccc2c2ccccc12	-17%	-7%	-12	0%	-16%
SMILES	Marburg entry inh	FMDV inh	HCMV inh	Lassa entry inh	HCV inh
COc1ccc(S(=O)(=O)N(CCc2ccccc2)CC(=O)Nc2cc(Cl)ccc2C)cc1	nt	-9%	-1	?	nt
O=C(Nc1ccccc1N1CCOCC1)c1cccc(F)c1	1%[46.1 µM]	1%	9	nt	?
C=CC[C@H](CC(=O)N(CCO)Cc1ccccc1)C(=O)N[C@@H](COC(=O)[C@@H](CC=C)Cc1ccc(F)cc1)Cc1c[nH]c2ccccc12	nt	?	32	nt	22µM*
COc1ccc(-c2cc(CCCC(=O)NCCc3cc(OC)ccc3OC)no2)cc1	?	?	-20	-7%	10µM*
CCc1ccc(N(CC(=O)Nc2ccc(NC(C)=O)cc2)S(=O)(=O)c2ccccc2)cc1	-20%	-1%	-61*	?	-21%
O=C(c1ccc(CSc2nc3ccncc3[nH]2)cc1)N1CCCCCC1	nt	?	?	nt	-29%
CC(=O)NCCNC(=O)CCCc1nnc2n(C)c(=O)c3sccc3n12	-4%[46.1 µM]	-15%	-1	?	nt
COc1ccc(C(=O)OC2=C(C(=O)c3ccccc3)N(C)S(=O)(=O)c3ccccc32)cc1OC	15%[46.1 µM]	-21%	13	6%[46.1 µM]	nt
O=C1Nc2cccnc2N(C(=O)CCl)c2ccccc21	?	?	?	?	16µM*
COc1ccc(NC(=O)c2c(C)oc3ccc(O)c(CN4CCCC(C)C4)c23)cc1 (stereo not drawn)	?	-16%	-38	-14%[46.1 µM]	nt
COc1ccc(-c2nc3c4ccccc4n(CC(=O)N4CCN(c5ccccc5OC)CC4)c(=O)n3n2)cc1	nt	15%	21	-20%[46.1 µM]	nt
CCOC(=O)COc1ccccc1/C=C\[N+](=O)[O-]	16µM*	14µM*	nt	13µM*	?
Fc1ccc(Nc2nc(SCc3ccccc3F)nc3ccccc23)cc1	nt	-27%	-86*	4%[46.1 µM]	nt
Nc1ccc(S(=O)(=O)c2ccc(N)nc2)cc1	-2%[46.1 µM]	-10%	-11	15%[46.1 µM]	21%
CCOc1ccccc1N1CCN(C(=O)c2ccccc2)CC1	0%	-12%	-19	11%	7%
COc1ccc(-c2ccc(=O)n(Cc3cccc([N+](=O)[O-])c3)n2)cc1	nt	?	-38	nt	11µM*
CCc1ccc(N2C(=O)c3sc4nnc(-c5ccccc5)c(=O)n4c3C2=O)cc1	0%	0%	-77*	-1%	-16%
COc1cc2nc(SCC(=O)Nc3ccccc3C)n3nc(CCn4c(C)nc5ccccc54)nc3c2cc1OC	11%[46.1 µM]	-14%	2	-1%[46.1 µM]	nt
COc1ccccc1Cc1nc2ccccc2nc1SCC(=O)Nc1cccc(Cl)c1C	nt	28%	20	16%[46.1 µM]	nt
Cc1ccc(CNC(=O)C2CCCN(S(=O)(=O)c3ccc4c(ccn4C)c3)C2)cc1 (stereo not drawn)	nt	-8%	-22	?	nt
Cc1ccc2c(c1)C(c1ccc(F)cc1)N(C(=O)c1cccc(C(F)(F)F)c1)CC(=O)N2 (stereo not drawn)	?	23%	-107*	-26%[46.1 µM]	nt
COc1ccc(C(=O)Nc2ccc3c(c2)C(=O)c2ccccc2C3=O)cc1OC	8%	3%	9	4%	-10%
COc1ccc(CCNC(=O)C2c3ccccc3C(=O)N2Cc2ccccc2)cc1OC (stereo not drawn)	nt	4%	17	-5%[46.1 µM]	nt
O=C(Cc1ccccc1Cl)Nc1cccc(S(=O)(=O)N2CCCCCC2)c1	nt	-16%	-19	nt	?
COc1ccc(-c2csc(NC3OC(=O)c4c3ccc(OC)c4OC)n2)cc1OC (stereo not drawn)	?	?	-98*	-11%	-77%
Cc1ccc(CNC(=O)CCc2c(C)nn(-c3ccc(N4CCCCC4)nn3)c2C)cc1	nt	-3%	-1	7%[46.1 µM]	nt

Source: PubChem BioAssay (National Center for Advancing Translational Sciences (NCATS))
